Values joined by “and” are separate entries in the source; they are usually repeats but may differ in a detail not shown here. Equal values may be shown once. The panel holds about 83,000 compounds, 20% with a hit somewhere; the sample as a whole holds those more often.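 Assay: single dose, 48 h. Readout: percent growth (0 = no net growth; negative = cell death). Active: <10.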 The source holds several records for some structures; these can differ, active in one and inactive in another. Active and inactive are the calls of the source. *1 amine or outer side, *2 acyl side, *3 side chain or, on linkers, in order; H or OH if unused. Where a SMILES comes first, the peptide text is derived from it. Bridges are numbered along the chain shown (N, C = ends). Roman numbers before positions name the chains, in order. [ ]: non-standard residue; d: D form. Actinocin(1to9) = Cc1c2oc3c(C)ccc(C(=O)[*:2])c3nc-2c(C(=O)[*:1])c(N)c1=O; NMeV = CN[CH](C(=O)O)C(C)C; Sar = CNCC(=O)O

The first assay relates to UACC-62 melanoma. The assay can be described thus: NCI-60 one-dose screen, 48 h (100 = growth as untreated, 0 = no growth, -100 = all killed). The note with it: 10 µM unless noted.
In the case of `C/C(=N\NC(=S)N1CC2CCC(CC2)C1)c1ccccn1`, the growth is -36.7% (active).

With `Cc1ccc(NC(=S)C#N)cc1Cl`, the growth was -35.5% [100 µM] (active) and -95.7% [100 µM] (active).

`O=C(Nc1cccc(C(F)(F)F)c1)Oc1ccc(Cl)c2cccnc12`: the growth was 32.4% (inactive).

`CC(=O)c1c(O)c(C)c(O)c2c1OC1=CC(=O)C(C(C)=O)C(=O)C12C` (stereo unspecified): the growth was 62.8% (inactive).

For `N=C(N)Sc1cccc[n+]1[O-]`, the growth was 23.2% (inactive).

Consider `Cc1oc2c(C)c3oc(=O)cc(C)c3cc2c1CCl`, for which the growth was 44.3% (inactive).

Consider `CCC(C)C1NC(=O)C(NC(=O)c2c3nc4c(C(=O)NC5C(=O)NC(C(C)CC)C(=O)N6CCCC6C(=O)N(C)CC(=O)N(C)C(C(C)C)C(=O)OC5C)ccc(C)c4oc-3c(C)c(=O)c2N)C(C)OC(=O)C(C(C)C)N(C)C(=O)CN(C)C(=O)C2CCCN2C1=O` (stereo unspecified) (I: TIP[Sar][NMeV] / II: TIP[Sar][NMeV]; ester I:1-I:C, II:1-II:C; linker I:N-II:N via Actinocin(1to9); configuration not given here), for which the growth is -67.8% (active).

As to `COc1ccc(NC(=O)/C(=C/N2C(=O)/C(=C/c3ccc(OC)c(OC)c3)NC2=S)C(C)=O)cc1`, the growth is 53.9% (inactive).

As to `O=C1C=CC(=O)c2c(O)c(CO)c(CO)c(O)c21`, the growth was 93.3% (inactive).

For the compound `CCCCCCCCCCCC1=NCCCN1CCCC`, the growth was 96.7% (inactive).

With `CN(C)c1ccc(C(C#N)(c2ccccc2)c2ccc(N(C)C)cc2)cc1`, the growth was 70.5% (inactive).

Regarding `O=C(Nc1ccc(Cl)c(Cl)c1)OCc1ccco1`, the growth was 25.5% (inactive).

With `O=C1/C(=C/c2ccccc2)CCC/C1=C\c1ccccc1`, the growth was 82.6% (inactive).

On to `CC1(C=O)CCC23COC4(CCC5C6(C)CCC(OC7OCC(OC8OC(CO)C(O)C(OC9OC(CO)C(O)C(O)C9O)C8OC8OCC(O)C(O)C8O)C(O)C7OC7OC(CO)C(O)C(O)C7O)C(C)(C)C6CCC5(C)C4(C)CC2O)C3C1` (stereo unspecified), for which the growth is -69% [100 µM] (active) and -57.3% [100 µM] (active).

For `CCOC(=O)C1(C)CCCC1N` (stereo unspecified), the growth is 91.6% (inactive).

Take `Cc1cc(=O)oc2cc(O)cc(O)c12`: the growth was 102% (inactive).

Take `COc1ccc2nc3c4c(nccc4c2c1)-c1ncccc1C3=O`: the growth was -95.8% [50 µM] (active) and -100% [50 µM] (active).

For the compound `NNc1cccc([N+](=O)[O-])c1`, the growth was 77.2% (inactive).

As to `N#CCc1cccc2ccccc12`, the growth was 111% (inactive).

As for `CC1(C)N=c2cc3c(cc2N1c1ccc(Cl)cc1)=Nc1ccccc1N3c1ccc(Cl)cc1`, the growth was 69.1% (inactive).

For `Oc1ccc2ccccc2c1N=Nc1nccs1`, the growth was 0.0083% (active).

As to `NC(=S)N/N=C\c1nccc2c(N)cccc12`, the growth was -29% (active).

With `COC(=O)C(=[N+]=[N-])C(=O)c1ccc([N+](=O)[O-])o1`, the growth is 74% (inactive).

On to `OC(c1cc(-c2ccc(C(F)(F)F)cc2)nc(C(F)(F)F)c1)C1CCCCN1` (stereo unspecified), for which the growth was 0.644% (active) and -95.1% (active) and 69.5% (inactive).

As for `O=C1Nc2ccc(Br)cc2C1=O`, the growth was 90.4% (inactive).

Consider `C/C=C/c1cc2c(c(=O)o1)C(=O)[C@@H](O)[C@H](C)O2`, for which the growth is 80.5% (inactive).

`CCOc1ccc(NC(=O)/C(=N\N)C(C(=O)OC)c2nc3ccc(Cl)cc3[nH]c2=O)cc1` (stereo unspecified): the growth is 79.7% [100 µM] (inactive) and 57.3% [100 µM] (inactive).

As to `Nc1cccc2cccc([N+](=O)[O-])c12`, the growth was 98.9% (inactive).

`COc1cccc2c1C(=O)c1c(O)c3c(c(O)c1C2=O)C[C@@](O)(C(=O)CO)C[C@@H]3OC1CC(OC(C)=O)C(OC(C)=O)C(C)O1` (stereo partly specified): the growth is -87.8% (active).

Consider `O=C1C=CC(=O)N1c1ccccc1`, for which the growth was 93.2% (inactive).

With `CCOC(=O)C1=C(C(=O)c2ccccc2)C(c2cccc([N+](=O)[O-])c2)C(C(=O)c2ccccc2)=C(C(=O)OCC)N1`, the growth was 70.2% (inactive).

`N#C/C(=N\Nc1ccc(Cl)cc1)C(=O)C1CC1`: the growth is 32.1% (inactive).

As for `Cc1cc(N/N=C/c2ccccn2)nc2ccccc12`, the growth is -46.5% (active).

Consider `CC(CSc1n[nH]c(=S)s1)c1ccccc1` (stereo unspecified), for which the growth was 108% (inactive).

In the case of `CC/C(=C(/CC)c1ccc(O)cc1)c1ccc(O)cc1`, the growth is 42.4% (inactive).

As for `CCOC(=O)C1=NN(c2ccccc2)C(=O)/C1=C\N1C(=O)/C(=C/c2cccc(O)c2)SC1=S`, the growth is 91.9% (inactive).

A further assay deals with LOX IMVI melanoma. The description is as above. The note with it: 10 µM.
As for `C/C(=N\NC(=S)N1CC2CCC(CC2)C1)c1ccccn1`, the growth is 4.04% (active).

In the case of `O=C(Nc1cccc(C(F)(F)F)c1)Oc1ccc(Cl)c2cccnc12`, the growth was 2.8% (active).

With `N=C(N)Sc1cccc[n+]1[O-]`, the growth was -30.9% (active).

On to `Cc1oc2c(C)c3oc(=O)cc(C)c3cc2c1CCl`, for which the growth is 56.6% (inactive).

As to `CCC(C)C1NC(=O)C(NC(=O)c2c3nc4c(C(=O)NC5C(=O)NC(C(C)CC)C(=O)N6CCCC6C(=O)N(C)CC(=O)N(C)C(C(C)C)C(=O)OC5C)ccc(C)c4oc-3c(C)c(=O)c2N)C(C)OC(=O)C(C(C)C)N(C)C(=O)CN(C)C(=O)C2CCCN2C1=O` (stereo unspecified) (I: TIP[Sar][NMeV] / II: TIP[Sar][NMeV]; ester I:1-I:C, II:1-II:C; linker I:N-II:N via Actinocin(1to9); configuration not given here), the growth was 0.241% (active).

Regarding `COc1ccc(NC(=O)/C(=C/N2C(=O)/C(=C/c3ccc(OC)c(OC)c3)NC2=S)C(C)=O)cc1`, the growth was 58.9% (inactive).

On to `O=C1C=CC(=O)c2c(O)c(CO)c(CO)c(O)c21`, for which the growth is 73.5% (inactive).

Consider `CCCCCCCCCCCC1=NCCCN1CCCC`, for which the growth was 77.1% (inactive).

Regarding `CN(C)c1ccc(C(C#N)(c2ccccc2)c2ccc(N(C)C)cc2)cc1`, the growth is 51.1% (inactive).

For `O=C1/C(=C/c2ccccc2)CCC/C1=C\c1ccccc1`, the growth was 28.8% (inactive).

On to `N#Cc1c2ccccc2nc2ccccc12`, for which the growth is 101% (inactive).

For `Cc1cc(=O)oc2cc(O)cc(O)c12`, the growth was 97.9% (inactive).

In the case of `NNc1cccc([N+](=O)[O-])c1`, the growth was 76.6% (inactive).

On to `N#CCc1cccc2ccccc12`, for which the growth is 108% (inactive).

For the compound `CC1(C)N=c2cc3c(cc2N1c1ccc(Cl)cc1)=Nc1ccccc1N3c1ccc(Cl)cc1`, the growth is 40.5% (inactive).

Consider `Oc1ccc2ccccc2c1N=Nc1nccs1`, for which the growth is 5.25% (active).

Consider `NC(=S)N/N=C\c1nccc2c(N)cccc12`, for which the growth was 5.29% (active).

As for `COC(=O)C(=[N+]=[N-])C(=O)c1ccc([N+](=O)[O-])o1`, the growth is 78.9% (inactive).

Consider `OC(c1cc(-c2ccc(C(F)(F)F)cc2)nc(C(F)(F)F)c1)C1CCCCN1` (stereo unspecified), for which the growth is -55.2% (active) and -97.5% (active) and -80.7% (active).

Take `O=C1Nc2ccc(Br)cc2C1=O`: the growth is 87.4% (inactive).

On to `C/C=C/c1cc2c(c(=O)o1)C(=O)[C@@H](O)[C@H](C)O2`, for which the growth is 25.2% (inactive).

`Nc1cccc2cccc([N+](=O)[O-])c12`: the growth is 105% (inactive).

In the case of `COc1cccc2c1C(=O)c1c(O)c3c(c(O)c1C2=O)C[C@@](O)(C(=O)CO)C[C@@H]3OC1CC(OC(C)=O)C(OC(C)=O)C(C)O1` (stereo partly specified), the growth was -75.4% (active).

Regarding `CCOC(=O)C1=C(C(=O)c2ccccc2)C(c2cccc([N+](=O)[O-])c2)C(C(=O)c2ccccc2)=C(C(=O)OCC)N1`, the growth was -57.6% (active).

With `N#C/C(=N\Nc1ccc(Cl)cc1)C(=O)C1CC1`, the growth was 67.2% (inactive).

Regarding `Cc1cc(N/N=C/c2ccccn2)nc2ccccc12`, the growth is 4.97% (active).

As to `O=C1C(=O)c2cccnc2-c2ncccc21`, the growth is -83.8% (active).

As to `CC(CSc1n[nH]c(=S)s1)c1ccccc1` (stereo unspecified), the growth was 97.6% (inactive).

`CC/C(=C(/CC)c1ccc(O)cc1)c1ccc(O)cc1`: the growth is 65.2% (inactive).

Take `CCOC(=O)C1=NN(c2ccccc2)C(=O)/C1=C\N1C(=O)/C(=C/c2cccc(O)c2)SC1=S`: the growth is 88% (inactive).

(Values after PubChem BioAssay (NCI).)
